The campaign covered roughly 43,000 compounds. About 200 (0.47%) were called active. Roughly 12% stayed inconclusive and do not appear here. The sample holds actives, similar compounds and a random draw of the others, so the mix is not that of the screen. Calls follow the shape of the dose curve; as a rule, active = well fitted cell-killing curve with a large enough effect; inconclusive = small, poorly fitted or top-dose-only effect, or effect the other way; inactive = flat fitted curve, though single readings scatter.

Results on 57 compounds are retold here after PubChem BioAssay AID1508642 (National Center for Advancing Translational Sciences (NCATS), 2021).
% is scaled to controls: 0 for no effect and ±100 for the full control effect; potency is read from the fitted curve at half-maximal effect.

This experiment is described as follows: Cell viability qHTS assay in S16 Pmp22-F2sN cells. Also: nearly all actives have a fitted effect of over 65% in size. To be noted: S16 Pmp22-F2sN Schwann cells (luciferase reporters placed in the Pmp22 gene) viability, CellTiter-Glo, 24 h; series mostly up to 57.5 µM; activity change, negative = cytotoxicity: at the top concentration. The source says:
Assay Provider: Jim Inglese Ph.D. National Center for Advancing Translational Science, National Institutes of Health, Rockville, MD CMT is a heterogeneous group of neurological disorders that affect approximately 1 in 2,500 people. In particular, the most common form of CMT, CMT1A is genetically linked to the duplication of the PMP22 gene which leads to Schwann cell overexpression, thus manifesting itself as a typical case of dose-sensitive diseases. To identify small molecule compounds that can mediate the expression of PMP22 we developed a phenotypic assay screening strategy by utilizing genome editing techniques to construct Schwann cell lines containing novel reporter technology to monitor the transcriptional or translational regulation of PMP22. For high sensitivity we use a bioluminescent reporter system embedded in the 3' UTR of the PMP22 gene (S16(c9) Pmp22-F2sN) to identify compounds that inhibit gene expression. […] We can further discriminate the effect of all transcriptionally active molecules on PMP22 translation or stability with an assay that incorporates a short NLuc peptide (HiBiT) at the C-terminus of expressed PMP22 (S16(f8) PMP22-HiBiT) allowing alpha complementation and luminescence detection of membrane-associated PMP22 protein. These assays were screened against the NCATS Sytravon Library Collection. Miniaturization of these assays to 1536-well plate format for quantitative high throughput screening (qHTS) yielded rich data sets immediately from the qHTS assay (S16(c9) Pmp22-F2sN), when compared with data from a cell viability assay (Cell TiterGlo) to identify compounds that decreased the output signals through cellular toxicity to streamline the selection process of actives for subsequent characterization using the HiBiT assay (S16(f8) PMP22-HiBiT).
Cell viability assay in S16 Pmp22-F2sN cells PROTOCOL TABLE (format as described by Inglese J, Shamu CE and Guy RK. 2007) SEQUENCE No. (e.g., 1, 2, 3, etc.); […] (e.g., Cells, Incubation, Reagent, etc.); VALUE and DESCRIPTION. 1. Cells. Add 500-1,000 cells in 4 uL in growth media (DMEM High Glucose, No Phenol Red media + 10% heat-inactivated FBS + 1% Pen/Strep supplemented media) per well into Greiner 1536-well white/solid bottom high base, TC-treated plates. 2. Compounds. Library compounds and controls added at 23nL per well, transferred by Pin Tool. 3. Incubation. Incubate plates at 37C, 5% CO2, 95% RH for 24 h. 4. Reagent. Add 3uL CellTiter-Glo per well of Greiner 1536-well plates. 5. Incubation. Incubate plates at room temperature for 15 min., protect from light. 6. Detector. FLuc luminescence measured using CCD-based camera (Viewlux). NOTES (numbers refer to Sequence numbers above; values are from representative experiments) 6. Luminescence Read: Clear filter; Exposure = 1 sec, Gain = High, Speed = Slow, Binning = 2X REFERENCES: 1. Inglese J, Shamu CE and Guy RK, Reporting data from high throughput screening of small molecule libraries, Nature Chemical Biology, 2007, 3(8): 438-441. doi.org/10.1038/nchembio0807-438 2. Yasgar A, Shinn P, Jadhav A, Auld DS, Michael S, Zheng W, Austin CP, Inglese J and Simeonov A, Compound Management for Quantitative High-Throughput Screening. J. Assoc. Lab. Auto., 2008, 13: 79-89. doi: 10.1016/j.jala.2007.12.004
Take `Cc1cccc(-n2ncc(C(=O)N3CCc4ccccc4C3)c2C2CCN(C(=O)OC(C)(C)C)CC2)c1`: the “activity change, negative = cytotoxicity” value was -9.84% (inactive).

Take `CCOc1ccccc1CNC(=O)c1cnc2c(-c3ccc(OCC)c(OCC)c3)c(C)nn2c1C`: the “activity change, negative = cytotoxicity” value was -2.71% (inactive). For the compound `CCCCN(CC)CCCNC(=O)c1nn(C)c2c1CSc1ccccc1-2`, the “activity change, negative = cytotoxicity” value is -3.98% (inactive).

Take `CCOCCn1ccc2c(OCC(=O)NCc3ccc(C)cc3)cccc2c1=O`: the “activity change, negative = cytotoxicity” value was -27.9% (inactive). In the case of `Cc1ccc(C)c(N2CCN(C(=O)Cn3ncc4c(=O)oc5ccc(C)cc5c43)CC2)c1`, the “activity change, negative = cytotoxicity” value was 4.69% (inactive).

Regarding `Cc1ccc(Nc2c(-c3ccc(Cl)cc3)nc3sccn23)c(C)c1`, the “activity change, negative = cytotoxicity” value is 28.2% (inactive). Turning to `CCN(CCCNC(=O)Cn1ncc2c3ccccc3n(C)c2c1=O)Cc1ccccc1`, the “activity change, negative = cytotoxicity” value is 3.84% (inactive). Regarding `Cc1ccc(C)c(NC(=O)CSC2=Nc3ccccc3N=C(c3ccc(F)cc3)C2)c1`, the “activity change, negative = cytotoxicity” value was -2.61% (inactive). Regarding `COc1cccc(CNC(=O)c2ccc3c(c2)N(Cc2ccc(C(F)(F)F)cc2)C(=O)c2ccccc2S3)c1OC`, the “activity change, negative = cytotoxicity” value is -5.25% (inactive).

`CCCNC(=O)C1CCN(c2nc3ccc(C)cc3[nH]2)CC1`: the “activity change, negative = cytotoxicity” value is 12.1% (inactive).

On to `CCNS(=O)(=O)c1ccc(NC(=O)CSc2nc(-c3ccco3)cc(C(F)(F)F)n2)cc1`, for which the “activity change, negative = cytotoxicity” value was -17.6% (inactive).

For `CC(C)S(=O)(=O)c1oc(-c2ccc(F)cc2)nc1S(=O)(=O)c1ccc(F)cc1`, the Potency was 3.16 µM (active). `Cc1ccc(NC(=O)Cn2nnc3sc4c(c3c2=O)CCC(C)C4)cc1` (configuration not stated): the “activity change, negative = cytotoxicity” value was 10.1% (inactive). As to `Cc1c(Cl)cccc1NC(=O)CCS(=O)(=O)c1ccc2c(c1)oc(=O)n2C`, the “activity change, negative = cytotoxicity” value was -29% (inactive). As to `Cc1cccc(NC(=O)CSc2nc3c([nH]c4ccccc43)c(=O)n2-c2cc(C)cc(C)c2)c1`, the “activity change, negative = cytotoxicity” value was 7.62% (inactive).

In the case of `Cc1cccc(OCC(=O)N(Cc2ccc(C(C)C)cc2)Cc2ccco2)c1C`, the “activity change, negative = cytotoxicity” value is -22% (inactive). Regarding `Cc1c(C)n(Cc2ccc(Cl)cc2)c2ccc(C(=O)NCCc3ccc(S(N)(=O)=O)cc3)cc12`, the “activity change, negative = cytotoxicity” value was -7.69% (inactive). `Cc1ccccc1C(=O)Nc1cc(C)c(O)c(-c2nc3ccccc3o2)c1`: the “activity change, negative = cytotoxicity” value is 17% (inactive).

Turning to `CNC(=O)CN1C(=O)c2cccnc2Sc2ccccc21`, the “activity change, negative = cytotoxicity” value was 0.0311% (inactive).

As to `CCOc1cc(C2C(C(=O)Nc3ccc(OC)cc3)=C(C)Nc3nc(SC)nn32)ccc1O` (configuration not stated), the “activity change, negative = cytotoxicity” value was -26.7% (inactive).

With `COCCN(Cc1ccco1)C(=O)Cn1ncc2c([nH]c3ccccc32)c1=O`, the “activity change, negative = cytotoxicity” value is 0.904% (inactive). The same measure, in the same setting: under `CCOc1ccc(-c2cc3nc(C4CCN(C(=O)OC(C)(C)C)CC4)c(C(=O)Nc4ccc(C(=O)OC)cc4)cn3n2)cc1` stands 4% (inactive); under `COc1cc2nc(SCc3ccc(F)cc3)n3nc(CCn4c(C)nc5ccccc54)nc3c2cc1OC`, -6.47% (inactive); under `CCS(=O)(=O)N1CCc2cc(C(=O)N3CCN(c4ccccc4OC)CC3)ccc21`, -23.9% (inactive). Still for that read-out and setting: the figure for `CSc1oc(-c2cccs2)nc1S(=O)(=O)c1ccc(Br)cc1` is -0.0965% (inactive); for `CCC(=O)N1CCc2cc(S(=O)(=O)NC(C(=O)Nc3ccc(C(C)=O)cc3)C(C)C)ccc21` (configuration not stated) it is 1.35% (inactive). On the same count and under the same terms, the figure for `Cc1cc(C)c(NC(=O)c2cc3sc(Cl)cc3n2C)c(C)c1` is -0.729% (inactive); for `O=C(NCCc1ccc(Cl)cc1)c1ccc2c(c1)N(Cc1ccc(F)cc1)C(=O)CS2` it is -25.4% (inactive). For `CCC(=O)N1CCc2cc(CNS(=O)(=O)c3ccc(Br)s3)ccc21`, the “activity change, negative = cytotoxicity” value was -3.99% (inactive).

For `COc1ccccc1NC(=O)c1sc2nc(C)c(C(=O)Nc3ccc(Cl)cc3)c(-c3ccc(Br)cc3)c2c1N`, the Potency is 14.1 µM (active). As to `CCOC(=O)c1c(NC(=O)/C=C/c2ccc(OC)cc2)sc2c1CCC(C)C2` (configuration not stated), the “activity change, negative = cytotoxicity” value is 2.92% (inactive). On to `CCOC(=O)c1ccc(NC(=O)Cn2cc(S(=O)(=O)Cc3ccccc3F)c3ccccc32)cc1`, for which the “activity change, negative = cytotoxicity” value is 12.9% (inactive). Same read-out and setting: under `Cn1ccc2cc(S(=O)(=O)N3CCCC(C(=O)NCc4ccccc4F)C3)ccc21` (configuration not stated) stands -1.54% (inactive); under `Cc1ccc(CSc2oc(-c3cccs3)nc2S(=O)(=O)c2ccc(C)cc2)cc1`, 17.9% (inactive).

As to `Cc1ccc(NC(=O)c2oc3ccccc3c2NC(=O)Cc2cccs2)cc1`, the “activity change, negative = cytotoxicity” value was 10.9% (inactive). For `O=C(CCn1c(=O)c2ccccc2n(Cc2ccc(Cl)cc2)c1=O)NCc1ccc2c(c1)OCO2`, the “activity change, negative = cytotoxicity” value was 16.4% (inactive). Take `CCOC(=O)C1CCN(c2csc3ccc(C)cc3c2=O)CC1`: the “activity change, negative = cytotoxicity” value was 3.59% (inactive). With `Cc1cccc(-n2ncc(C(=O)N3CCC(C)CC3)c2C2CCN(C(=O)OC(C)(C)C)CC2)c1`, the “activity change, negative = cytotoxicity” value is -0.159% (inactive). Consider `CCOc1ccc(N(CC)C(=O)C2CCN(S(=O)(=O)c3cccc4nonc34)CC2)cc1`, for which the “activity change, negative = cytotoxicity” value is 17% (inactive). As to `Cc1ccc(O)c(NC(=O)CCS(=O)(=O)c2nc(-c3ccc4c(c3)OCO4)cc(C(F)(F)F)n2)c1`, the “activity change, negative = cytotoxicity” value was 0.975% (inactive).

In the case of `CCCCN(C)c1nnc(NC(=O)Nc2ccc(Br)c(C)c2)s1`, the “activity change, negative = cytotoxicity” value was 7.82% (inactive).

Turning to `CCOc1ccc(NC(=O)CCC(=O)N2CC(C)Oc3ccc(C)cc32)cc1` (configuration not stated), the “activity change, negative = cytotoxicity” value was 6.01% (inactive). As for `Cc1cccc(-n2ccnc2SCC(=O)Nc2cccc3ccccc23)c1C`, the “activity change, negative = cytotoxicity” value was -23% (inactive). Still for that read-out and setting: under `CCc1nn(CC(=O)N2CCN(c3ccc(Cl)cc3)CC2)c(=O)c2cc3occc3n12` stands 1.57% (inactive); under `O=C(NCCCO)C(=O)Nc1c2c(nn1-c1ccc(F)cc1)CSC2`, -15.3% (inactive); under `COc1cccc(C(=O)NCc2ccc3c(c2)CCN3C(=O)c2ccncc2)c1`, -2.11% (inactive). Same read-out and setting: under `COc1ccc(NC(=O)c2sc3nc(-c4cc5cccc(OC)c5oc4=O)[nH]c(=O)c3c2C)cc1` stands 6.82% (inactive); under `CC(NC(=O)CCc1cn(Cc2ccccc2Cl)c2ccccc12)c1ccccc1` (configuration not stated), -3.26% (inactive). Same read-out and setting: under `COc1ccc(C2=CC(c3ccccc3Cl)n3nc(-c4ccc(Cl)cc4)nc3N2)cc1` (configuration not stated) stands -1.8% (inactive). Take `COc1ccc(C2NC(=O)N(C)C3=C2C(=O)N(c2ccc(C(=O)O)cc2)C3)cc1` (configuration not stated): the “activity change, negative = cytotoxicity” value is 8.03% (inactive). For the compound `CC(C)Oc1ccc(CNC(=O)C2CCN(c3nc4ccccc4n(C)c3=O)CC2)cc1`, the “activity change, negative = cytotoxicity” value is 8.64% (inactive). With `COc1ccc(-c2nc(Cn3c(=O)cc(C)c4c(C)nn(-c5ccccc5)c43)c(C)o2)c(OC)c1`, the “activity change, negative = cytotoxicity” value is 9.69% (inactive). Turning to `COc1cc(OC)cc(C(=O)Nc2c(C(=O)Nc3ccc(F)cc3)oc3ccccc23)c1`, the “activity change, negative = cytotoxicity” value was -0.156% (inactive).

With `Cn1c(=O)[nH]c(=O)c2c1nc(NCCc1ccccc1)n2Cc1ccc(F)cc1`, the “activity change, negative = cytotoxicity” value was -27.5% (inactive). With `CC(=O)N1CCCc2cc(S(=O)(=O)N3CCCC(C(=O)NCc4ccc(Cl)cc4)C3)ccc21` (configuration not stated), the “activity change, negative = cytotoxicity” value is -24.1% (inactive). The same measure, in the same setting: the figure for `CCN(CC)CCNC(=O)Cn1ncc2c3ccccc3n(Cc3ccccc3C)c2c1=O` is -15.4% (inactive); for `CCCc1cc(=O)n2[nH]c(NCc3ccc(CC)cc3)nc2n1` it is -6.76% (inactive).
